The list is not random: actives were taken first. Their share in the collection is about 7.5%.
NPC1 promoter act: activates the NPC1 promoter; Huh7 NPC1 promoter luciferase reporter, 24 h; Potency, µM (titrated, usually from 9.22 µM), for inactives: at the highest dose activation, hits mostly activators; hit rate 2.4% among 320,000; further: % of control where 0% means no effect; nearly all actives have a fitted effect of over 60% in size
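Compounds in DMSO were transferred onto Huh7 NPC1-luciferase reporter cells pre-incubated 2 h; after 24 h at 37 °C, Amplite reagent was dispensed and luminescence recorded 10 min later.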
SMN2 splice enh: enhancers of SMN2 splice variant expression | HEK293 SMN2-luciferase splicing reporter, luminescence, 30-36 h | Potency, µM (highest dose often 46.1 µM), for the others: top-dose activity change, positive = activation, hits mostly activators | hit rate 2.8% among 210,000; further: % of control where 0% means no effect; nearly all actives have a fitted effect of over 55% in size
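HEK293 cells carry an SMN2 minigene-luciferase reporter in which exon 7 inclusion puts luciferase in frame. Cells were seeded at 2000 cells/well, attached for 10-12 hours, then exposed to compounds for 30-36 hours at 37C before ONE-Glo luminescence.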
Rab9 prom act: Rab9 promoter activation. Huh7 Rab9 promoter-luciferase reporter, luminescence, 24 h. Potency, µM (series often up to 9.22 µM), for the others: at the top dose activation, negative = inhibition, usual class: activators. hit rate 2.8% among 320,000. AID 485297; further: % of control where 0% means no effect; nearly all actives have a fitted effect of over 60% in size
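Using Huh7 cells stably transfected with Rab9 promoter–luciferase, compounds were incubated 24 h at 37 °C, 5% CO2; luciferase luminescence was read 10 min after reagent addition.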
ELG1 genotox: inducers of genotoxicity in HEK293T ELG1-luciferase cells; hit rate 1.3% among 330,000; Potency, µM (highest dose often 46 µM), for inactives: at the top dose activity change, positive = activation, usual class: activators; HEK293T ELG1-luciferase reporter, luminescence, 16 h; further: % of control where 0% means no effect; nearly all actives have a fitted effect of over 60% in size
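Luminescence read-out: rising ELG1-luciferase signal, reflecting elevated ELG1 protein under genetic stress, flags genotoxic compounds. Cells were treated for 16 hr at 37 °C before ONE-Glo detection.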
KinaseGlo FLuc: counter-screen: inhibitors of Kinase-Glo firefly luciferase. Potency, µM (series often up to 38.3 µM), without a hit: top-dose activity change, negative = inhibition, actives largely listed as inhibitors. Q27757. hit rate 0.28% among 200,000. Kinase-Glo luciferase, ATP luminescence, 8 min; further: on the % scale 0 is the no-effect control and ±100 the full control effect; nearly all actives have a fitted effect of over 60% in size
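Substrate mix (final 50 mM imidazole pH 7.2, 50 mM KCl, 7 mM MgCl2, 10 uM ATP, 0.01% Tween 20, 0.05% BSA) plus pin-tool compound, then Kinase-Glo detection mix; 8 min ambient, luminescence read.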
FLuc counter: counter-screen for miR-21 project: firefly luciferase inhibitors or activators. hit rate 6.9% among 360,000. Potency, µM (top dose mostly 57.5 µM), without a hit: at the top dose activity change, negative = inhibition, hits mostly inhibitors. AID 588342. P08659. purified FLuc, Km substrates, luminescence inhibition;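 further: plate controls were vehicle for no effect and reference inhibitor for full effect; nearly all actives have a fitted effect of over 55% in size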
Target sequence (P08659 whole entry, looked up): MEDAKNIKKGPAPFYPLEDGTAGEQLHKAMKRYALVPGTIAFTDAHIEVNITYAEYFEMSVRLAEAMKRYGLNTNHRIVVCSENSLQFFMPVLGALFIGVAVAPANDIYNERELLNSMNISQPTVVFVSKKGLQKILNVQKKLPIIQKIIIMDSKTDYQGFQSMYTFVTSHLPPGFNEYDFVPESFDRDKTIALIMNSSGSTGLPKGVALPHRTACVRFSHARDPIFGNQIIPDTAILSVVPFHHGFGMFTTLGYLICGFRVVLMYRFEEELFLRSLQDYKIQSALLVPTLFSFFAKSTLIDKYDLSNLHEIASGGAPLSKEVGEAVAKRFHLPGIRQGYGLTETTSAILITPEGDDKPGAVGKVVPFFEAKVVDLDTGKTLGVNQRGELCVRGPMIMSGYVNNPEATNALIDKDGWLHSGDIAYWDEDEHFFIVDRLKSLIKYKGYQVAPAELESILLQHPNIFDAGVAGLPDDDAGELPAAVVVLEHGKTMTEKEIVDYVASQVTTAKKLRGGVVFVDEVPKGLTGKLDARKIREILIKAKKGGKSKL
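Purified P. pyralis luciferase, 10 nM final, with Km-level 10 uM D-luciferin and 10 uM ATP in 50 mM Tris acetate pH 7.5, 10 mM Mg acetate, 0.01% Tween-20, 0.05% BSA; 6-point qHTS titration about 60 µM downward; luminescence read.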
* hit, by the source's call; ? = inconclusive; . = not tested or not shown; ! = not confirmed by another sample; [ ] = remark or other dose. The call rests on the fitted dose curve; in most records, active means well fitted curve in the direction sought with a large enough effect; inconclusive means small, poorly fitted or top-dose-only effect, or another doubt; inactive means no such curve, though single readings can be large; an effect the other way counts as inactive or inconclusive. Potency means the concentration at half of the fitted maximal effect.

SMILES	NPC1 promoter act	SMN2 splice enh	Rab9 prom act	ELG1 genotox	KinaseGlo FLuc	FLuc counter
Cc1ccc(/C=C/C(=O)Nc2ccncc2)o1	3.8%	2.0%	1.7%	3.3%	-2.9%	16.9µM*
COc1ccccc1/C=C/C=N/NC(=O)c1cnccn1	13.5%	.	23.4%	12.8%	-2.0%	?
CCOC(=O)CNC(=O)c1sc(NC(=O)c2cccc(F)c2)nc1C	7.6%	18.2%	14.4%	?	-4.6%	21.3µM*
Cc1csc(NC(=O)c2ccc3ccccc3n2)n1	0.501µM*	.	1.12µM*	?	.	1.07µM*
C#Cc1cccc(NC(=O)c2ccc3c(c2)C(=O)N(Cc2cccnc2)C3=O)c1	3.2%	.	-4.8%	0.9%	.	13.5µM*
COc1ccc(CNC(=O)CC23CC4CC(CC(C4)C2)C3)cc1OC	-1.2%	.	-2.3%	-0.2%	.	15.1µM*
O=C1c2ccccc2-c2nc3ccccc3nc21	2.82µM*	12.6µM*	2.24µM*	4.47µM*	-14.6%	15.1µM*
CCc1ccccc1NC(=O)c1cnc2sc(N3CCOCC3)nn2c1=O	.	.	.	.	.	0.9%
COc1cc2c(=O)c(C(=O)c3ccc(F)cc3)cn(Cc3cccc(F)c3)c2cc1OC	.	-8.4%	.	.	.	1.1%
Cc1cc2nc(C)c(=O)n(C)c2cc1C	-2.3%	?	-2.6%	2.7%	-0.8%	1.1%
O=C(Nc1nc(-c2cccs2)c(-c2ccccc2)s1)c1ccco1	-8.4%	-8.9%	5.3%	3.8%	-2.9%	-2.8%
CCCCCOC(=O)c1ccc(NC(=O)c2cccc(NC(=O)c3ccccc3C(=O)O)c2)cc1	1.7%	.	0.2%	-2.0%	.	19µM*
Nc1nc(-c2cccnc2)nc2sc3c(c12)CCCC3	2µM*	11.2µM*	3.16µM*	7.3µM*	-5.9%	1.07µM*
C=CCSC1=N/C(=C\c2ccc(C)o2)C(=O)S1	0.6%	-15.7%	-0.5%	-0.1%	0.9%	15.1µM*
Cc1ccc(SCc2nc(-c3cccnc3)no2)cc1	10.7%	7.5%	11.7%	0.6%	5.2%	0.9%[2.3 µM]
O=C(COc1ccc2ccccc2c1)Nc1cccc(C(=O)Nc2ccccc2C(=O)O)c1	-1.1%	-8.1%[1.84 µM]	-3.4%	0.8%	0.4%	23.9µM*
CCOc1ncccc1C(=O)Nc1ccc(-c2cn3ccsc3n2)cc1	-0.9%	-32.4%	1.5%	1.3%	10.0%	2.2%
Cc1c(-c2nsc(NC(=O)c3ccc(Cl)cc3)n2)nnn1-c1ccc(C(C)C)cc1	.	.	.	.	.	-11.2%
Cc1nc(NCc2ccccc2)c2nc(-c3ccccc3)n(C(C)CN(C)C)c2n1 (stereo not given)	.	-2.1%	.	.	-0.1%	.
C=CCn1c(SCC(=O)NNC(=S)Nc2ccccc2)nnc1-c1ccccc1	-5.6%	.	-1.1%	3.6%	.	-1.4%
O=C(c1cc(-c2ccccc2)nc2ccccc12)N1CCN(c2ccccn2)CC1	0.1%	-5.2%	-7.1%[1.84 µM]	-13.1%	-0.9%	12µM*
CCC(=O)OCC(=O)[C@@]1(OC(=O)CC)[C@H](C)C[C@@H]2[C@@H]3[C@H]([C@@H](O)C[C@@]21C)[C@]1(C)C=CC(=O)C=C1C[C@@H]3Cl	.	0.0%[20.6 µM]	.	.	0.2%[17.1 µM]	.
CC(C)(C)OC(=O)NCCCC1=CC2=CC(=O)C(C)(OC(=O)c3cnc4ccccc4n3)C(=O)C2=CO1 (stereo not given)	.	-1.2%	.	.	-0.3%	.
CC(=NCC(=O)O)c1ccccc1	.	-2.7%[9.22 µM]	.	.	3.0%[7.66 µM]	.
COc1ccc(C(=O)Nc2ccc(S(=O)(=O)N3CCOCC3)cc2)cc1OC	0.4%	13.5%	-5.7%	-0.2%	1.7%	2.4%
SMILES	NPC1 promoter act	SMN2 splice enh	Rab9 prom act	ELG1 genotox	KinaseGlo FLuc	FLuc counter
CNS(=O)(=O)c1cn(CC(=O)N2CCN(c3cccc(Cl)c3)CC2)cc1S(=O)(=O)NC	.	.	.	.	.	4.0%
O=C(N/N=C/c1ccc(OC(F)F)cc1)C1=COCCO1	3.16µM*	11.2µM*	2µM*	?	-18.2%	8.49µM*
COc1ccc(OC)c(NC(=O)C2=C(C)C(=O)OC23CCN(C(C)C)CC3)c1	.	.	.	.	.	-1.5%
Cc1nc(NC(=O)C2CCCC2)sc1Cc1ccc2c(c1)OCO2	15.9%	?	?	14.6%	-0.2%	16.9µM*
COc1cccc(C(=O)O/N=C2\CCS(=O)(=O)c3sccc32)c1	-6.8%	2.1%	6.0%	0.5%	-4.1%	1.51µM*
O=C(Nc1cccc(-c2nnco2)c1)c1cccs1	2.9%	.	0.3%	-1.5%	.	-27.4%
Cc1c(Cl)cccc1NC(=O)c1cc2nc(-c3ccc4c(c3)OCO4)cc(C(F)(F)F)n2n1	.	-5.5%	.	.	.	-4.7%
COc1ccc(NC(=O)c2nnn(CC(=O)Nc3ccc4c(c3)OCO4)c2N)cc1OC	-4.8%	.	-3.6%	-0.2%[9.26 µM]	.	-4.6%
CCC(=O)N1c2ccccc2[C@@H](N(C(C)=O)c2ccccc2)C[C@H]1C	1.6%	7.94µM*	14.1%	23.1µM*	1.9%	0.3%
Cc1ccc(C(=O)/C=C/C(=O)c2ccc(C)cc2)cc1	-4.0%	-105.2%	1.0%	-10.6%	-1.0%	?
CSc1nc(-c2ccc(Cl)cc2)nn1C(=O)c1ccccc1	24.7%	.	?	17.1%	.	10.7µM*
C/C(=N/NC(=O)c1cccc(N2CCCC2=O)c1)c1ccc(Br)cc1	1.4%	.	-1.9%	5.8%	.	15.1µM*
CCCC(=O)Nc1ccc(-c2nc3cc(C)c(C)cc3o2)c(O)c1	?	35.5µM*	2µM*	?	-1.1%	1.1%
CC(=O)SC1CC2=CC(=O)CC[C@@]2(C)C2CC[C@@]3(C)[C@@H](CC[C@@]34CCC(=O)O4)C12 (stereo not given in full)	.	-22.5%	.	.	-7.4%	.
COc1ccc(C(=O)Nc2ccc(N3CCCC3)cc2)cc1OC	3.55µM*	.	3.98µM*	?	.	5.36µM*
CCOC(=O)Nc1ccc(C(=O)/C=C/c2ccccc2)cc1	16.9%	.	-49.0%	7.0%	.	16.9µM*
Cc1cc(C)cc(Nc2cc(C)nc3nc(-c4ccco4)nn23)c1	.	.	.	.	.	0.5%
Cc1ccc(-c2cc(C(=O)N/N=C/c3c(C)nn(C)c3C)c3ccccc3n2)c(C)c1	0.4%	-1.9%	7.1%	4.6%	16.9%	?
COC(=O)C(CC(=O)c1ccccc1)CC(=O)c1ccccc1	14.6%	.	0.1%[1.84 µM]	12.3%	.	?
Cc1c(CCC(=O)NCC(=O)NCC(=O)O)c(=O)oc2cc3oc4c(c3cc12)CCCC4	-4.0%	.	1.4%	0.2%	.	21.3µM*
O=C1/C(=C/c2cccs2)N=C(c2cccs2)N1Nc1ccccc1	-3.0%	-6.6%	10.0%	2.4%	0.8%	23.9µM*
Cc1ccc(/C=C/C(=O)N2CCc3ccccc3C2)cc1	24.3%	0.7%	23.7%	?	14.6%	10.7µM*

Screens: PubChem, National Center for Advancing Translational Sciences (NCATS)
